Measurements reported in PubChem BioAssay (Tox21).
Inconclusive results are not listed. Values without a mark were called inactive. The source made the active and inactive calls. The call rests on the fitted dose curve; in most records, active means well fitted cell-killing curve with a large enough effect in the repeat runs; inconclusive means weak or mixed curves; inactive means flat fitted curve, though single readings scatter.

Experiment: qHTS RealTime-Glo MT Cell Viability Assay in HepG2 cells - 32 hour (AID 1224877); further: nearly all actives have a fitted effect of over 55% in size
Conditions: RealTime-Glo luminescence; series mostly up to 76.8 µM; activity change, negative = cytotoxic: at the top concentration
Source text: U.S. Tox21 Program National Center for Advancing Translational Sciences [NCATS] NIH Chemical Genomics Center [NCGC] U.S. Environmental Protection Agency [EPA] National Institutes of Environmental Health Sciences [NIEHS] National Toxicology Program [NTP] U.S. Food and Drug Administration [FDA] Tox21 Assay Overview: Measure of cell viability is critical in the cell-base assay. Analysis of cell viability is necessary for the characterization of cell responses to cytotoxic drugs and environmental stress. A RealTime-Glo MT Cell Viability Assay to monitor cell viability in real time of continues cell culture during 40 hours of compound treatment was used to screen Tox21 10K library compounds in HepG2 cells. The RealTime-Glo MT Cell Viability Assay is a nonlytic, homogeneous, bioluminescent method to measure cell viability in real time using a simple, plate-based method. The assay involves adding NanoLuc luciferase and a cell-permeant prosubstrate to cells in culture. Viable cells reduce the proprietary prosubstrate to generate a substrate for NanoLuc luciferase. This substrate diffuses from cells into the surrounding culture medium, where it is rapidly used by the NanoLuc Enzyme to produce a luminescent signal. The signal correlates with the number of viable cells, making the assay well suited for cytotoxicity studies.
Tox21 Assay Protocol Summary: The mixture of HepG2 cell suspension and reagents were dispensed at 600cells/6 ul/well in 1536-well tissue culture treated black solid bottom plates using a Multidrop dispenser. After the assay plates were incubated at a 37 C/5% CO2 incubator for 5 hours, 23 nL of compounds dissolved in DMSO, positive and negative controls was transferred to the assay plate by a pintool work station. The plates were incubated at 37 C for 40 hours. The luminescence intensity were measured at 0h, 8h, 16h, 24h, 32h and 40h time points using ViewLux plate reader during compound treatment.
On the % scale 0 is the no-effect control and ±100 the full control effect; potency means the concentration at half of the fitted maximal effect.

Compared with Cc1ccc(N(CC2=NCCN2)c2cccc(O)c2)cc1, COc1ccc(-c2cc(C(F)F)nn2-c2ccc(S(N)(=O)=O)cc2)cc1F is lower in “activity change, negative = cytotoxic” value: -1.66% [at 35.3 µM] for the first, -13.7% [at 35.3 µM] for the second.

Compared with Cc1ccc(S(=O)(=O)NC(=O)NC2CCCCC2)cc1, CCOC(=O)N1CCC(Nc2ccc(Cl)cc2N)CC1 is lower in “activity change, negative = cytotoxic” value: 5.75% [at 35.3 µM] for the first, -2.82% [at 35.3 µM] for the second.

Compared with CC(C)(C)NCC(O)COc1cccc2c1C[C@H](O)[C@H](O)C2 (stereo not given in full), CC(C(=O)O)c1ccc(C(=O)c2cccs2)cc1 (stereo not given) is higher in “activity change, negative = cytotoxic” value: 3.67% [at 35.3 µM] for the first, 9.75% [at 35.3 µM] for the second.

Compared with Cc1cccc(C)c1NC(=O)c1cc(S(N)(=O)=O)c(Cl)cc1O, Oc1cccc2[nH]ccc12 is higher in “activity change, negative = cytotoxic” value: 0.167% [at 35.3 µM] for the first, 0.37% [at 35.3 µM] for the second.

Going from N[C@@H](Cc1cc(I)c(O)c(I)c1)C(=O)O to C[C@H](CS)C(=O)N1CCC[C@H]1C(=O)O, the “activity change, negative = cytotoxic” value rises from -3.61% [at 35.3 µM] to 0.802% [at 35.3 µM].

First: CC[C@H]1OC(=O)[C@H](C)[C@@H](O[C@H]2C[C@@](C)(OC)[C@@H](O)[C@H](C)O2)[C@H](C)[C@@H](O[C@@H]2O[C@H](C)C[C@H](N(C)C)[C@H]2O)[C@](C)(O)C[C@@H](C)C(=O)[C@H](C)[C@@H](O)[C@]1(C)O
Second: CCOc1ncc(F)c(=O)[nH]1
The “activity change, negative = cytotoxic” value of the first is lower: -7.37% [at 35.3 µM] for the first, 3.2% [at 35.3 µM] for the second.

First: Cc1ccc2nc(N)[nH]c(=O)c2c1Sc1ccncc1
Second: Nc1ccc(N=Nc2ccc(N)cc2)cc1
The “activity change, negative = cytotoxic” value of the first is lower: -14% [at 35.3 µM] for the first, -2.09% [at 35.3 µM] for the second.

For Cc1cc(CCCOc2c(C)cc(-c3noc(C(F)(F)F)n3)cc2C)on1, the “activity change, negative = cytotoxic” value was -6.79% [at 35.3 µM].

First: CCCCCCCC/C=C\CCCCCCCC(=O)OCCO
Second: CCCCCCCCCCCCCC(=O)OCC(O)CO (stereo not given)
The “activity change, negative = cytotoxic” value of the first is higher: 15% for the first, 1.11% for the second.

Compared with CC(C)COC(=O)c1ccc(O)cc1, CCc1ccc(C)cc1 is lower in “activity change, negative = cytotoxic” value: 0.537% for the first, -2.54% for the second.

Compared with BrC(Br)C(Br)Br, CCOC(=O)C(C)O (stereo not given) is lower in “activity change, negative = cytotoxic” value: 0.342% for the first, -0.563% for the second.

Going from [Cl][Nd]([Cl])[Cl] to CS(=O)(=O)c1ccc([C@@H](C[C@H]2CCC(=O)C2)C(=O)Nc2cnccn2)cc1Cl, the “activity change, negative = cytotoxic” value rises from -13.7% to 6.07%.

First: C=Cc1ccc(OC(C)=O)cc1
Second: CC(=O)c1ccc[nH]1
The “activity change, negative = cytotoxic” value of the first is lower: -0.262% for the first, -0.0089% for the second.

Compared with O=CNNC=O, COC(=O)CC(C(C)=O)C(=O)OC (stereo not given) is lower in “activity change, negative = cytotoxic” value: 1.64% for the first, 0.888% for the second.

First: CC(CN(CCN(CC(C)OCCO)CC(C)OCCO)CC(C)OCCO)OCCO (stereo not given)
Second: CC(=O)OCCC(C)CC(C)(C)C (stereo not given)
The “activity change, negative = cytotoxic” value of the first is lower: -28.5% for the first, -1.07% for the second.

First: COc1cc(S(=O)(=O)Nc2ccccc2)c(OC)cc1N
Second: CC(C)(O)CCc1ccccc1
The “activity change, negative = cytotoxic” value of the first is lower: -17.5% for the first, -0.162% for the second.

First: CC(=O)C(C)=O
Second: NC(=O)CCCCC(N)=O
The “activity change, negative = cytotoxic” value of the first is higher: 1.99% for the first, -4.27% for the second.

First: O=C(O)c1cccc(C[C@@H]2COc3ccc(OCc4nc5cc(F)ccc5s4)cc3[C@@H]2O)c1
Second: COc1ccc(-n2nc(C(F)F)cc2-c2ccc(S(C)=O)cc2)cc1 (stereo not given)
The “activity change, negative = cytotoxic” value of the first is higher: 2.38% for the first, -1.58% for the second.

Compared with c1ccc(CCCc2ccncc2)cc1, Nc1ccc(NC(=O)c2ccc(N)cc2)cc1 is higher in “activity change, negative = cytotoxic” value: -3.14% for the first, 0.93% for the second.

In the case of COc1ccc(N)c([N+](=O)[O-])c1, the “activity change, negative = cytotoxic” value is reported as -4.79%.

In the case of CN1CCCN(C(c2ccccc2)c2ccc(Cl)cc2)CC1 (stereo not given), the Potency is reported as 23.9 µM (active).

CCCCCCCCCCCCCCN(C)C gave an activity change, negative = cytotoxic of 5.76% [at 15.8 µM].
